Compound activity (PubChem)
A selection: hits, their analogues and other compounds. The true share with any hit is near 4.7%.
PABP polyA inh: blocks human PABP binding to poly(A) RNA; inhibition, % at 35 µM; 290,000 tested, 1% active; P11940; AID 2014; fluorescence polarization;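 note: calls also rest on retests at 20 µM and on dose response follow-up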
Target sequence (P11940 whole entry, looked up): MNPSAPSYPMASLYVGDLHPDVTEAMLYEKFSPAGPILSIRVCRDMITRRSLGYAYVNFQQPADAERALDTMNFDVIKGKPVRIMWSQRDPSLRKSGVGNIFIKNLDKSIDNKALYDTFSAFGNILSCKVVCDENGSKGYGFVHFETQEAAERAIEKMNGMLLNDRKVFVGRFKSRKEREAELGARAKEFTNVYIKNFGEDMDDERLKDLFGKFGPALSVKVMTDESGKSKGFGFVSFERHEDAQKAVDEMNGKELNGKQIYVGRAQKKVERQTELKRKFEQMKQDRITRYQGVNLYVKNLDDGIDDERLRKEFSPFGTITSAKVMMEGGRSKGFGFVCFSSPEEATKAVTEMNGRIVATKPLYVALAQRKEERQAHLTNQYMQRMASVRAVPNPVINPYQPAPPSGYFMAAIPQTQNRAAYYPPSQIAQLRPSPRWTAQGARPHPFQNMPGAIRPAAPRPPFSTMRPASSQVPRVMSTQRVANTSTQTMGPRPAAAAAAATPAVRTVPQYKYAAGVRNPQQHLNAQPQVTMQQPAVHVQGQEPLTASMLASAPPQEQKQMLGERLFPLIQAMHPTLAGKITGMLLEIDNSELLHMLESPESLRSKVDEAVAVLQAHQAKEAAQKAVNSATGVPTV
Efflux pump mplx: blocks antifungal efflux pumps in multiplex yeast assay. inhibition, % at 10 µM. S. cerevisiae Candida pump triplex, Nile Red efflux. AID 485275. 330,000 tested, 0.44% active;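 active = plate passing quality check with inhibition over a set limit, or well fluorescence over plate mean plus 4 SD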;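 note: Nile Red retained in pooled yeast measured as flow cytometry median fluorescence; higher means more Nile Red kept so more efflux inhibition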
MLLE-PAM2 inh: inhibitors of microRNA-mediated deadenylation, human PABP1 MLLE binding; GST-MLLE / FITC-PAM2 fluorescence polarization; P11940; 360,000 tested, 0.36% active; inhibition, % at 20 µM; in the data active = inhibition above about 35%, passing the limit was not always enough
SUMO HTRF inh: blocks human SUMOylation mediated by UBC9; inhibition, % at 35 µM; P63279; HTRF SUMOylation assay, SAE1/SAE2 + UBC9, in vitro; 290,000 tested, 0.36% active; AID 2006; in the data active = inhibition above about 50%, passing the limit was not always enough; inconclusive = no clear call, values can overlap the other calls
Target sequence (P63279 whole entry, looked up): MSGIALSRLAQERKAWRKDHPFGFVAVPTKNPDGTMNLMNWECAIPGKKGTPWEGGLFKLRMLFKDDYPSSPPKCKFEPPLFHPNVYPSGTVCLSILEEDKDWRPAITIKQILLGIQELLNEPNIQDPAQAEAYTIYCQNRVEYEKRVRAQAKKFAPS
eIF4H FP inh: inhibitors of RNA binding by human eIF4H; eIF4H fluorescence polarization binding assay; inhibition, % at 35 µM; 290,000 tested, 0.94% active;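 note: calls also rest on retests at 20 µM and on dose response follow-up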
ALR H2O2 inh: human ALR oxidase inhibition via reduced H2O2 | P55789 | purified ALR, DTT oxidation, H2O2 HRP-luminol luminescence | inhibition, % (test concentration not listed) | 290,000 tested, 3.8% active;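 active = mean replicate inhibition above about 79%, with every replicate also reaching it, limit read from the data; inconclusive = only one of the two criteria met; inactive = mean below limit and not every replicate reaching it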
Each line names hits and unclear results; the compound was inactive in the other large screens. Unless noted, the rule behind the calls is not given here.

CCC(c1nnnn1Cc1ccc2c(c1)OCO2)N1CCN(c2ccc(OC)cc2)CC1 (stereo unspecified)	ALR H2O2 inh 88
Cc1sc2nc(-c3ccc(Br)cc3)oc(=O)c2c1C	none
CCC(=O)Nc1ccc(-c2csc(NNC(C)=O)n2)cc1	ALR H2O2 inh 99
O=C(Nc1ccccc1C(=O)NCC1CCCO1)c1ccc(Cl)cc1 (stereo unspecified)	none
CS(=O)(=O)N1CCN=C1SCc1ccccc1	none
Cc1cccc(NC(=O)c2c(O)c3ccccc3n(C)c2=O)c1	none
Cc1cc(NC(=O)CSc2cn(CC(=O)N(C(C)C)C(C)C)c3ccccc23)no1	ALR H2O2 inh 98 (no result: PABP polyA inh, SUMO HTRF inh, eIF4H FP inh)
Cc1ccc(Sc2nc3ccc(C)cn3c(=O)c2/C=N/O)cc1	ALR H2O2 inh 99
CN(Cc1ccccc1)c1nc2nonc2nc1N1CCCC(CN2CCCC2=O)C1 (stereo unspecified)	none
COc1cc(C(=O)N/N=C/c2ccc3c(c2)c2ccccc2n3C)ccc1O	ALR H2O2 inh 100
O=C(CNC(=O)c1cccnc1)N/N=C/c1ccc(O)cc1O	ALR H2O2 inh 78
CC(C)(C)OC(=O)N[C@H]1C=C[C@@H](OC(=O)CC(=O)OCC(F)(F)F)C1	none (no result: PABP polyA inh, SUMO HTRF inh, eIF4H FP inh, ALR H2O2 inh)
O=C(CN1CCOc2ccccc21)NCc1ccc(Cl)cc1	ALR H2O2 inh 99
C/C(=N\NC(=O)C(c1ccccc1)c1ccccc1)c1ccc(O)cc1	ALR H2O2 inh 90.0
COc1ccc(-c2nc(CS(=O)CC(=O)N3CCCC3)c(C)o2)cc1 (stereo unspecified)	ALR H2O2 inh 99
NC(c1csc(Nc2ccc(C(=O)NCCO)cc2)n1)C1CCCCC1 (stereo unspecified)	none (no result: PABP polyA inh, Efflux pump mplx, SUMO HTRF inh, eIF4H FP inh, ALR H2O2 inh)
C[n+]1ccccc1/C=C/c1c(F)cccc1F	PABP polyA inh 75.9
COc1ccc(S(=O)(=O)N2CN(Cc3ccco3)c3nc4ccccc4nc32)cc1	PABP polyA inh inconclusive, eIF4H FP inh inconclusive
CC(C)CN(CC(C)C)C(=O)COn1nnc2ccc(S(=O)(=O)N3CCOCC3)cc21	none (no result: PABP polyA inh, SUMO HTRF inh, eIF4H FP inh)
O=C(COc1ccc(Cl)cc1Cl)Nc1cccnc1	none
O=S(=O)(c1ccc(Cl)cc1)N1CCN=C1SCc1cccc(Cl)c1	none (no result: ALR H2O2 inh)
COc1ccccc1NC(=O)CSC1CC(=O)N(c2ccc3c(c2)OCO3)C1=O (stereo unspecified)	ALR H2O2 inh 99.6
CC1=NN(c2ccccc2)C(=O)C1C(=S)SC1CC(=O)NC1=O (stereo unspecified)	MLLE-PAM2 inh 49 (no result: PABP polyA inh, Efflux pump mplx, SUMO HTRF inh, eIF4H FP inh, ALR H2O2 inh)
Cc1c(NC(=O)c2ccc(=O)oc2)c(=O)n(-c2ccccc2)n1C	ALR H2O2 inh 88.2
CCNCC(=O)Nc1ccc(N2CCOCC2)cc1	none
CCCc1cc(=O)[nH]c(SCC(=O)N(C)C2CCCCC2)n1	none (no result: PABP polyA inh, SUMO HTRF inh, eIF4H FP inh, ALR H2O2 inh)
CCCNC(=O)C1(C)CCCN(Cc2csc3ccccc23)C1 (stereo unspecified)	none (no result: PABP polyA inh, Efflux pump mplx, SUMO HTRF inh, eIF4H FP inh, ALR H2O2 inh)
Cn1c(N2CCN(C(c3ccccc3)c3ccccc3)CC2)nc2c1c(=O)[nH]c(=O)n2C	none
COc1ccc(/C=N/Nc2ncnc(Cl)c2N)cc1OC	none
CCCCCn1c(=O)[nH]c2cc(C(=O)NCCCN3CCCCC3CC)ccc2c1=O (stereo unspecified)	none
COC1=C/C(=C/c2c(N)n3cc(C)sc3nc2=O)C=CC1=O	eIF4H FP inh 60 (no result: ALR H2O2 inh)
COc1ccc(/C=N/NC(C)(C)C)c(OC)c1	none
CC(C)[C@H](NS(=O)(=O)c1ccccc1F)C(=O)OCC(=O)Nc1cccc(S(N)(=O)=O)c1	none (no result: PABP polyA inh, SUMO HTRF inh, eIF4H FP inh)
Cc1ccc(Cn2c(=N)c(C(=O)NCC3CCCO3)cc3c(=O)n4ccccc4nc32)cc1 (stereo unspecified)	none
Cc1ccc(S(=O)(=O)CC(=O)c2cc(C)c(O)c(C)c2)cc1	PABP polyA inh 61, eIF4H FP inh 2.8
O=C(NCc1nc2ccccc2[nH]1)C1=C[C@H](c2ccc(C(F)(F)F)cc2)C[C@H](OCCCCO)O1	none (no result: PABP polyA inh, SUMO HTRF inh, eIF4H FP inh)
COc1cc([C@H]2Oc3cc([C@H]4Oc5cc(O)cc(O)c5C(=O)[C@@H]4O)ccc3O[C@@H]2CO)ccc1O	ALR H2O2 inh 99
CN1C(=O)N(C)C2(c3ccccc3)Nn3c(s/c(=C/c4ccco4)c3=O)=NC12c1ccccc1 (stereo unspecified)	PABP polyA inh 43
CC(C)c1ccc(NC2CCCN(C(=O)c3cnsn3)C2)cc1 (stereo unspecified)	ALR H2O2 inh 96
COCCn1c(SCC#N)nnc1-c1ccccc1	none
COc1ccc(NC(=O)COC(=O)CCOc2ccccc2C)cc1Cl	ALR H2O2 inh 98.0 (no result: PABP polyA inh, SUMO HTRF inh, eIF4H FP inh)
O=C(OCC(=O)N1CCN(C(=O)c2ccco2)CC1)c1cc(-c2ccco2)nc2ccccc12	PABP polyA inh 70, eIF4H FP inh 85, ALR H2O2 inh 93
O=C(Cn1cc([N+](=O)[O-])ccc1=O)N1CCc2ccccc21	none (no result: PABP polyA inh, SUMO HTRF inh, eIF4H FP inh)
CC1(C)CC(NCCN2CCN(C3=CC(=C(C#N)C#N)CC(C)(C)C3)CC2)=CC(=C(C#N)C#N)C1	none (no result: ALR H2O2 inh)
CCCN=C(C)c1c(-c2ccccc2)[nH]n(-c2nc3ccccc3s2)c1=O	none
CCN1C(=O)C(=O)N(CC(=O)c2cc(C)n(C3CC3)c2C)C1=O	ALR H2O2 inh 89.1 (no result: PABP polyA inh, SUMO HTRF inh, eIF4H FP inh)
COc1cc(C(=O)NS(=O)(=O)c2ccccc2C)ccc1Cc1cn(C)c2ccc(NC(=O)OC3CCCC3)cc12	SUMO HTRF inh 72, eIF4H FP inh 45, ALR H2O2 inh 97 (no result: MLLE-PAM2 inh)
CCOC(=O)N1CCN(C(=O)CS(=O)(=O)Cc2nc(-c3ccccc3C)oc2C)CC1	none
Cc1cc(=O)[nH]c(SCc2csc(-c3ccccc3)n2)n1	none
O=C(Cc1c(Cl)cccc1Cl)Nc1cccnc1	PABP polyA inh inconclusive
O=c1c2ccccc2nc(SCc2nc3ccccc3s2)n1Cc1ccco1	ALR H2O2 inh 87
CC1(C)Cc2c(C#N)c(SCC(=O)c3ccccc3)nc(N3CCOCC3)c2CS1	none
O=c1c2sccc2n(Cc2cccc(F)c2)c(=O)n1-c1ccc(F)cc1	none
CC(Sc1nnc(CC(=O)Nc2ccccc2F)n1C)C(=O)Nc1nccs1 (stereo unspecified)	none
O=S(=O)(NC1Cc2ccccc2C1)c1ccccc1	none
CC(/C=C/c1ccc(Cl)o1)=C\C(=O)O	none
Nc1nc(N2CCN(c3ccccc3)CC2)n[nH]1	ALR H2O2 inh 100
N#CC1=C(N)C(C#N)(C#N)C(c2cccnc2)C2CC(c3ccccc3)CC=C12 (stereo unspecified)	PABP polyA inh 77, eIF4H FP inh inconclusive
COc1ccccc1NC(=O)N1CCN(C)CC1	none
O=C(NNc1cccc(Cl)c1)c1cccnc1Cl	ALR H2O2 inh 98
COc1ccc(CN2CCN(c3nc4ccccc4s3)CC2)cc1	none (no result: Efflux pump mplx, ALR H2O2 inh)
Cc1cc2ccccc2n1CCNC(=O)C1CC1	PABP polyA inh 50.2
